# Compound activity: PubChem BioAssay, National Center for Advancing Translational Sciences (NCATS)
# This excerpt belongs to a sample that is enriched for hits.
# Methyltransferases: Primary Screen for Target Class Profiling of Small Molecule Inhibitors of Methyltransferases | hit rate 3.9% among 25,000 | purified enzyme, MTase-Glo SAH luminescence; hits give low values | calls only at 40 µM; call rule not given here
#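 Each enzyme was reacted with SAM and its substrate, with compounds tested once at 40 uM; SAH formed was read by MTase-Glo luminescence.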
# Calls only; - = inactive; + = active, no number.
SMILES,Methyltransferases
COC(=O)C1=CO[C@@H](O[C@@H]2O[C@H](COC(=O)/C=C/c3cc(OC)c(O)c(OC)c3)[C@@H](O)[C@H](O)[C@H]2O)[C@@H]2C(CO)=CC[C@H]12,+
Cc1ccc(-c2nnn3c2nc(NCc2ccc(F)cc2)c2ccccc23)cc1,-
CCCC1c2ccc(C)n2CCN1C(=O)Nc1cc(Cl)c(OC)cc1OC (stereo not drawn),-
CCCn1c(=O)c2ccc(C(=O)NC(C)CC)cc2n2c(SCC(=O)Nc3ccc(C)cc3C)nnc12 (stereo not drawn),-
CCN1C(=O)c2ccccc2C1Nc1ccc(OCCN2CCCCC2)cc1 (stereo not drawn),+
CC(C)n1nc(Cc2cccc3ccccc23)c2c(N)ncnc21,+
Cc1ccc(Cn2c(=O)c3ccc(C(=O)NC(C)C)cc3n3c(=O)n(Cc4ccccc4)nc23)cc1,-
COCCn1ncc(N2CCC(C(=O)NCCCN3CCC(N4CCCCC4)CC3)C2)cc1=O (stereo not drawn),-
O=C(O)C1=CC(=C(c2ccc(O)c(C(=O)O)c2)c2ccc(O)c(C(=O)O)c2)C=CC1=O,+
CN1CCc2cccc3c2C1Cc1ccc(O)c(O)c1-3 (stereo not drawn),+
OCc1ccccc1O[C@@H]1O[C@H](CO)[C@@H](O)[C@H](O)[C@H]1O,-
CCn1nnc2c(N3CCOCC3)nc(-c3ccc(NC(=O)Nc4ccc(C(=O)N5CCN(C)CC5)cc4)cc3)nc21,+
CC(C)OCCCn1c(=O)c2ccccc2n2c(SCC(=O)Nc3ccc(Cl)cc3)nnc12,-
CC1(C(=O)NC2CCCC2)Cn2c(cc3ccccc32)C(=O)N1C1CCCCCC1 (stereo not drawn),-
Cc1ccc(CNc2nc3c(-c4cccc(F)c4)nnn3c3ccccc23)cc1,-
CCCn1c(=O)c2ccc(C(=O)NC(C)C)cc2n2c(=O)n(Cc3ccccc3F)nc12,-
CN(C)C/C=C/C(=O)Nc1cc2c(Nc3ccc(F)c(Cl)c3)ncnc2cc1OC1CCOC1 (stereo not drawn),+
CCCCNC(=O)CCc1nnc2n(Cc3ccccc3Cl)c(=O)c3ccccc3n12,-
CC(=O)OC/C=C(\C)C(CC1C(C)=C(OC(C)=O)C(=O)C2C(C)(C)C(O)CCC12C)OC(C)=O (stereo not drawn),+
Cc1nc([C@](C)(O)CO)sc1-c1cnc(N)c(O[C@H](C)c2cc(F)ccc2-n2nccn2)c1,+
O=C(CCn1ccc2cc(S(=O)(=O)N3CCCCC3)ccc21)NCc1ccccc1,-
Cc1ccc(C(=O)Cn2nc3n(CC(C)C)c(=O)c4ccc(C(=O)NCC(C)C)cc4n3c2=O)c(C)c1,-
CC(CN1C(=O)c2ccc(-c3ccco3)n2CC1(C)C(=O)NC1CCCCC1)c1ccccc1 (stereo not drawn),-
CCOC(=O)c1cc2n(n1)CC(C)(C(=O)NC1CCCCCC1)N(c1cccc(SC)c1)C2=O (stereo not drawn),-
CCOCCCN1C(=O)c2cc(-c3ccccc3)nn2CC1(C)C(=O)NCc1ccccc1OC (stereo not drawn),-
SMILES,Methyltransferases
COc1cccc(N2C(=O)NC(=NC3CCCCC3)C23CCN(CC2CC2)C3)c1 (stereo not drawn),-
COC(=O)c1cc2n(n1)CC(C)(C(=O)NC1CCCCC1)N(Cc1ccccc1Cl)C2=O (stereo not drawn),-
CN1C(=O)c2cc(C(=O)NCCCN3CCCC3=O)nn2CC1(C)C(=O)NC1CCCCC1 (stereo not drawn),-
CCCCN1C(=O)c2cc(C(=O)NCc3cc(OC)ccc3OC)nn2CC1(C)C(=O)NC1CCCC1 (stereo not drawn),-
CC1(C(=O)NCc2ccc(F)cc2)Cn2cnc(C(=O)NCc3ccc(Cl)cc3)c2C(=O)N1C1CC1 (stereo not drawn),-
Cc1cccc(CN2C(=O)c3cc4ccccc4n3CC2(C)C(=O)NCCCOC(C)C)c1 (stereo not drawn),-
CCOC(=O)C1=C(C)NC(C)=C(C(=O)OC)C1c1cccc([N+](=O)[O-])c1 (stereo not drawn),-
CCc1cc2c(cc3n2CC(C)(C(=O)NC2CCCCC2)N(Cc2cccc(F)c2)C3=O)s1 (stereo not drawn),-
Cc1ccc(C(=O)Cn2nc3n(CC(C)C)c(=O)c4ccc(C(=O)NCC(C)C)cc4n3c2=O)cc1,-
Cc1ccc(CNC(=O)Cn2nc3n(C(C)C)c(=O)c4ccc(C(=O)NCC(C)C)cc4n3c2=O)cc1,-
CC1CCCCCCCc2cc(O)cc(O)c2C(=O)O1 (stereo not drawn),+
COc1cc(N2CCC(N3CCN(C)CC3)CC2)ccc1Nc1ncnc(Nc2ccccc2S(=O)(=O)C(C)C)n1,-
CSc1cccc(N2C(=O)c3cc(-c4cccs4)nn3CC2(C)C(=O)NC2CCCCC2)c1 (stereo not drawn),-
O=C(c1ccc(Nc2nccc(-c3cc4ccccc4s3)n2)cc1)N1CCC(N2CCCC2)CC1,+
COC(=O)c1ncn2c1C(=O)N(Cc1ccc(C)o1)C(C)(C(=O)NCc1ccccc1)C2 (stereo not drawn),-
COc1ccc2cc3n(c2c1)CC(C)(C(=O)NC1CCCCC1)N(c1ccc2c(c1)OCCO2)C3=O (stereo not drawn),-
Cc1cccc2nc(CNC(=O)c3cccc(C4CCNC4)c3)cn12 (stereo not drawn),-
Cc1cc(C)cc(N2C(=O)CSc3c(c4ccccc4n3C)C2C(=O)NCc2ccccc2)c1 (stereo not drawn),-
CC(C)=CCC/C(C)=C/CO[C@@H]1O[C@H](CO)[C@@H](O)[C@H](O)[C@H]1O,-
COC(=O)[C@H](Cc1ccc([N+](=O)[O-])cc1)NC(=O)c1cccc2ccccc12,-
CCCN1C(=O)c2c(C(=O)NCc3cccc(Br)c3)ncn2CC1(C)C(=O)NCc1ccccc1 (stereo not drawn),-
CC1CCCN(c2nc3c(-c4ccccc4)nnn3c3ccccc23)C1 (stereo not drawn),-
c1ccc(-c2nnc([C@H]3CCN(C4CCC4)C3)o2)cc1,-
COc1cc(OC)c(NS(=O)(=O)c2ccc3c(c2)n(C)c(=O)n3C)cc1Cl,-
CC(=O)O[C@@H]1[C@@H](O)[C@H](C)O[C@@H](O[C@H]2[C@@H]3C=CO[C@@H](O[C@@H]4O[C@H](CO)[C@@H](O)[C@H](O)[C@H]4O)[C@@H]3[C@@]3(CO)O[C@@H]23)[C@@H]1OC(=O)/C=C/c1ccccc1,-
SMILES,Methyltransferases
CC1(C(=O)NCc2ccccc2)Cn2c(cc3ccccc32)C(=O)N1C1CCCCC1 (stereo not drawn),-
CCc1ccc(NC(=O)Cn2nc3n(CCCOC(C)C)c(=O)c4ccccc4n3c2=O)cc1,-
O=C1CCN(Cc2cccc(F)c2)CCCCCCN1,-
COc1ccc(-c2cc3n(n2)CC(C)(C(=O)NC2CCCCC2)N(Cc2ccc(C)cc2)C3=O)cc1 (stereo not drawn),-
CC1C(OC(=O)c2ccccc2)C(O)C2C(C(=O)O)=COC(OC3OC(CO)C(O)C(O)C3O)C12 (stereo not drawn),-
CCC(NS(=O)(=O)c1cc(-n2cccn2)ccc1OC)C1CC(O)C1 (stereo not drawn),-
CCN1C(=O)c2cc(C(=O)Nc3cccc(Cl)c3)nn2CC1(C)C(=O)NC1CCCC1 (stereo not drawn),-
Cc1ccc(S(=O)(=O)c2nnn3c2nc(N2CCC(N4CCCCC4)CC2)c2ccccc23)cc1C,+
